High-throughput results deposited in PubChem by several laboratories.
Jurkat NFkB inh = lowers PMA/ionomycin-induced NF-kB signal in Jurkat cells; 330,000 tested, 0.53% active; AID 435003; inhibition, % at 4 µM; PMA/ionomycin-induced NF-kB luciferase reporter, luminescence; in the data active = inhibition above about 50%
Gli-Sufu block = antagonists of Gli-Sufu signaling; Sufu-KO-LIGHT fibroblasts, Gli luciferase reporter luminescence; inhibition, % at 5 µM; 340,000 tested, 0.74% active;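 active = inhibition above about 55%, limit read from the data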;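 note: 0% = DMSO-treated cells and 100% = wells with medium but no cells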
Mdm2-MdmX inh = inhibitors of human Mdm2/MdmX interaction; SaOS-2 split-luciferase Mdm2/MdmX complementation, luminescence; inhibition, % at 8 µM; 330,000 tested, 3% active; AID 485346;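 active = inhibition of at least 50% at 8 µM in the primary screen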
CSC inhib = cancer stem cell inhibition | 300,000 tested, 1.1% active | cancer stem cell-like cells viability, luminescence | inhibition, % at 7.5 µM; in the data active = inhibition above about 75%; inconclusive = no clear call, values can overlap the other calls; tested in HMLE shEcad cells
aSyn 5UTR inh = MLPCN primary screen, SNCA 5' untranslated region; alpha-synuclein 5'UTR reporter, inhibitor activity; 300,000 tested, 0.82% active; inhibition, % (tested at 7.5 µM); AID 1813; in the data active = inhibition above about 60%; inconclusive = no clear call, values can overlap the other calls;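 note: H4 neuroglioblastoma cells stably carrying SNCA 5'UTR luciferase fusion; 0% = DMSO wells and 100% = positive control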
697 NFkB inh = lowers PMA/ionomycin-induced NF-kB signal in 697 B cells. 697 B-cell NF-kB luciferase reporter, 16 h. inhibition, % at 4 µM. 330,000 tested, 0.33% active; in the data active = inhibition above about 35%
697 NFkB conf = lowers PMA/ionomycin-induced NF-kB signal in 697 B cells. 697 B-cell NF-kB luciferase, 16 h. inhibition, % at 4 µM. shares compounds with 697 NFkB inh. AID 449746. 2,000 tested, 35% active; in the data active = inhibition mostly above about 28%, no sharp cut-off; inactive = mostly below about 22%
Mdm2-MdmX conf = confirmation of human Mdm2/MdmX interaction inhibitors. shares compounds with Mdm2-MdmX inh. Mdm2-MdmX binding, luminescent assay. inhibition, % at 8 µM. 10,000 tested, 55% active; in the data active = inhibition above about 40%
Full FLuc ctr = counter-screen for Mdm2/MdmX inhibitors: full-length luciferase; shares compounds with Mdm2-MdmX inh; SaOS-2 full-length luciferase counterscreen, luminescence; inhibition, % at 8 µM; 6,200 tested, 77% active; AID 504607;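 active = mean inhibition at 8 µM reaching about 37%, which flags the compound as non-specific, limit read from the data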;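 note: p53-null SaOS-2 cells with luciferase driven by a doxycycline-inducible promoter; compound on cells about two nights before reading with doxycycline added after day one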
* marks the source's active call; other numbers are inactive results; i = inactive; ? = inconclusive; · = not tested or not shown. A selection: hits, their analogues and other compounds. The true share with any hit is near 4.5%.

SMILES	Jurkat NFkB inh	Gli-Sufu block	Mdm2-MdmX inh	CSC inhib	aSyn 5UTR inh	697 NFkB inh	697 NFkB conf	Mdm2-MdmX conf	Full FLuc ctr
CC(CN1CCCCC1)OC(=O)C(C)(c1ccccc1)c1ccccc1 (stereo not drawn)	-21	13	17	0	-22	-7	·	·	·
Cc1ccc(-c2nc(C(=O)NCC3CCCO3)cc3c2[nH]c2ccccc23)cc1 (stereo not drawn)	8	16	73*	46	-8	39*	36*	44*	66*
O=C(CN1C(=O)c2ccccc2S1(=O)=O)c1ccccc1Cl	23	·	58*	15	101*	54*	37*	55*	82*
COC(=O)[C@@H](NC(=O)NCc1ccccc1Cl)C(C)C	9	-9	-8	-8	7	15	·	·	·
CC(=O)N1CCN(C(=O)c2cccc(S(=O)(=O)N3c4ccccc4CC3C)c2)CC1 (stereo not drawn)	-3	3	9	4	·	-3	·	·	·
CCN1CCN(C(=O)CSc2cc(=O)n(CC)c3ccccc23)CC1	-4	30	52*	-6	5	39*	54*	41*	76*
CCOC(=O)c1ncn2c1[C@@H]1CCNC1C(=O)c1cc(OC)ccc1-2 (stereo partly drawn)	5	-18	10	4	·	16	·	·	·
CN(CC(=O)Nc1cccc(Cl)c1)S(=O)(=O)c1ccc2c(c1)n(C)c(=O)c(=O)n2C	-11	-2	1	15	-8	-9	·	·	·
COc1cccc(C(=O)N(Cc2ccccc2)Cc2cc3cc4c(cc3[nH]c2=O)OCCO4)c1	-3	5	24	1	6	7	·	·	·
O=C(CCl)N1CCN(S(=O)(=O)c2ccc3c(c2)CCC3)CC1	4	6	64*	·	·	38*	38*	7	·
Cc1nn(Cc2ccccc2Cl)c(C)c1C(=O)Nc1nnc(C2CC2)s1	-54	-22	79*	53	13	i	i	7	·
CCCOc1ccccc1/C=C1\SC(N2CCCCC2)=NC1=O	-57	-5	86*	24	-16	-300	-287	62*	64*
CCc1ccc(NC(=O)Nc2cccc(OC)c2)cc1	-88	-86	-140	·	-199	-85	·	·	·
CCOC(=O)Oc1c(OC)cc(C(=O)O[C@@H]2C[C@@H]3CN4CCc5c([nH]c6cc(OC)ccc56)[C@H]4C[C@@H]3[C@H](C(=O)OC)[C@H]2OC)cc1OC	11	7	88*	15	·	37*	26	58*	49*
CCc1ccc2[nH]c(=O)c(CN(Cc3ccc4c(c3)OCO4)Cc3nnnn3C3CCCC3)cc2c1	-1	9	64*	1	0	0	·	12	·
Cc1cc(C(=O)CCl)c(C)n1-c1cccc([N+](=O)[O-])c1	4	6	69*	0	·	40*	9	38	60*
Cn1c(CSc2nc3ccccc3n2C)nc2ccccc21	-5	-9	15	·	-22	-10	·	·	·
FC(F)(F)c1cc(CCN2CCNC[C@H]2Cc2cccc3ccccc23)cc(C(F)(F)F)c1	20	-4	100*	?	-7	36*	13	36	75*
COc1ccc(-c2ccc(F)cc2)cc1[C@H]1[C@H]2C=CC[C@@H](C)[C@@H]2C(=O)N1Cc1ccccc1	0	35	61*	-6	11	40*	46*	44*	50*
Cc1ccc(/C=C2\SC(=S)N(CCCC(=O)Nc3cccnc3)C2=O)cc1	18	·	92*	0	79*	90*	99*	72*	5
CC1Cc2ccccc2N1S(=O)(=O)c1cccc(C(=O)N2CCN(c3ncccn3)CC2)c1 (stereo not drawn)	-40	9	90*	51	46	i	i	89*	55*
CCOC(=O)c1cc(-c2ccccc2)n(CC2CC(c3ccc(OC)cc3)=NO2)n1 (stereo not drawn)	10	-1	3	3	-2	14	·	·	·
CN(C)S(=O)(=O)c1ccc(NC(=S)NC(=O)C2CCC2)cc1	-1	-4	26	-7	17	-16	·	·	·
CC1=CC(C)(C)Nc2ccc(OC(=O)CCN3C(=O)c4ccccc4C3=O)cc21	15	10	101*	8	24	41*	14	35	·
Cc1ccc(C(C)C)cc1OCC(=O)N1CCN(C(=O)c2ccco2)CC1	3	-1	-9	-4	4	1	·	·	·
SMILES	Jurkat NFkB inh	Gli-Sufu block	Mdm2-MdmX inh	CSC inhib	aSyn 5UTR inh	697 NFkB inh	697 NFkB conf	Mdm2-MdmX conf	Full FLuc ctr
Cc1c(N=NC2=C(O)CC(C)(C)CC2=O)cc2c(c1[N+](=O)[O-])C(C)(C)CC2(C)C	-1	20	70*	11	22	-33	·	21	·
COCCNC(=S)N1CCOCC1	5	-7	1	-6	9	1	·	·	·
Cc1ccc(S(=O)(=O)Cn2nnnc2C(C(C)C)N2CCC(C(N)=O)CC2)cc1 (stereo not drawn)	-3	8	-12	-20	7	-16	·	·	·
CCOC(=O)CNC(=O)CSc1nnc(NC(=O)c2ccc(C)cc2)s1	35	14	54*	2	74*	43*	33*	41*	68*
COc1ccc(C(=O)/C=C/c2ccccc2C(F)(F)F)cc1	-6	3	18	11	-68	1	·	·	·
O=C(NCCc1ccc(Cl)cc1)C1CCC(CNc2nc(=S)[nH]c3ccccc23)CC1 (stereo not drawn)	0	24	67*	47	65*	-27	·	35	61*
O=c1[nH]c(=O)n([C@H]2C[C@H](O)[C@@H](CO)O2)cc1C(F)(F)F	46	42	60*	71	77*	48*	58*	52*	56*
O=[N+]([O-])c1ccc(NN=Cc2cccc([N+](=O)[O-])c2)cc1	·	-10	·	·	·	·	·	·	·
COc1ccc(N2CCN(S(=O)(=O)c3ccc(-c4cc(C)no4)s3)CC2)cc1	-5	-14	9	-10	-1	-24	·	·	·
CCN(CC)S(=O)(=O)c1ccc(N2CCOCC2)c(NC(=O)c2[nH]c(C)c(C(C)=O)c2C)c1	-2	32	83*	-14	·	48*	46*	41*	68*
CCCCC(=O)Nc1nnc(SCC(=O)NCC2CCCO2)s1 (stereo not drawn)	3	-6	27	-13	-1	16	·	·	·
O=C(O)c1ccc(S(=O)(=O)N(CCc2ccccc2)Cc2ccc(Cl)cc2)cc1	4	4	8	20	1	33	·	·	·
C=CCOc1ccc(C(=O)Nc2ccccc2C(=O)NCc2cccnc2)cc1	47	0	58*	-3	-52	-21	·	55*	61*
